Results on 51 compounds are retold here after PubChem BioAssay AID686979 (National Center for Advancing Translational Sciences (NCATS), 2013).

Each structure is given as a SMILES string. About 50,000 (12%) of roughly 420,000 compounds were called active. Roughly 26% stayed inconclusive and do not appear here. Only a selection was taken, and actives are over-represented in it overall. A number with no mark means an inactive call. Calls follow the shape of the dose curve; as a rule, active = well fitted inhibition curve with a large enough effect; inconclusive = small, poorly fitted or top-dose-only effect; inactive = flat fitted curve, though single readings scatter.
% is scaled to controls: 0 for no effect and ±100 for the full control effect; potency is read from the fitted curve at half-maximal effect.

The test can be described thus: qHTS for Inhibitors of human tyrosyl-DNA phosphodiesterase 1 (TDP1): qHTS in cells in presence of CPT. Also: nearly all actives have a fitted effect of over 55% in size. Particulars: chicken DT40 Tdp1-/-;hTDP1 cells + 20 nM CPT, ATP luminescence, 48 h; series mostly up to 46.2 µM; activity change, negative = growth inhibition: at the top concentration. A digest of the protocol: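 Chicken DT40 Tdp1-/- cells stably complemented with human TDP1 were seeded at 400 cells/well in medium containing 20 nM camptothecin, exposed to pin-transferred compounds, and grown at 37 °C for at least 48 hr. Viability was read as ATP luminescence.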
A general note: Quantitative high-throughput screening tests each substance at several concentrations.
With `CCCCCCNCCn1cnc2c(N)ncnc21`, the “activity change, negative = growth inhibition” value is 4.28%. For `CC(=O)Nc1c2c(nn1-c1cccc(C)c1)CSC2`, the “activity change, negative = growth inhibition” value is -12.1%.

As to `CC1(C)CC(=O)C(CC(=O)N2CCC(Cc3ccccc3)CC2)C(=O)C1`, the “activity change, negative = growth inhibition” value was -0.242%. The same measure, in the same setting: next, `O=C(CN1CCN(c2ncccn2)CC1)Nc1ccccc1C(F)(F)F`: -23.1%. With `Nc1scc[n+]1Cc1cccc2cccnc12`, the “activity change, negative = growth inhibition” value is 4.35%. In the case of `COc1ccc(Cc2nnc(N/N=C/c3ccccc3O)[nH]c2=O)cc1OC`, the Potency was 0.0184 µM (active).

In the case of `COc1ccc(C)cc1NC(=O)CN(C)S(=O)(=O)c1ccc2c(c1)n(C)c(=O)c(=O)n2C`, the “activity change, negative = growth inhibition” value was -8.72%. Take `COc1ccc2[nH]c3c(c2c1)CCN1C(=O)C(CC(=O)NCCCN(C)C)C[C@H](C(=O)N2CCOCC2)[C@@]31CCC1CCCC1` (stereo partly specified): the “activity change, negative = growth inhibition” value was -11.2%. As to `COc1ccc(NC(=O)NNC(=O)COc2cc(C)c(Cl)c(C)c2)c(OC)c1`, the “activity change, negative = growth inhibition” value was -9.26%. `O=C(O)COc1ccc(/C=N/O)cc1Br`: the “activity change, negative = growth inhibition” value was -0.568%. The same measure, in the same setting: next, `O=C(Nc1cc(Cl)ccc1N1CCOCC1)c1ccc(N2CCCC2=O)cc1`: -12.9%; `COc1ccccc1C(=O)NCCC(=O)NCC(c1ccco1)N1CCCCC1` (stereo unspecified): -7.77%. On the same count and under the same terms, next, `Cn1cc(S(=O)(=O)N2CCC(Cc3ccccc3)CC2)c(=O)n(C)c1=O`: -4.97%. `CCCCn1c(N)c(N(CC(C)C)C(=O)CN(C)S(=O)(=O)c2ccc(F)cc2)c(=O)[nH]c1=O`: the “activity change, negative = growth inhibition” value is 12.9%. Turning to `Cc1sc2ccccc2c1CNC[C@H]1O[C@@H](n2ccc(=O)[nH]c2=O)[C@H](O)[C@@H]1O`, the “activity change, negative = growth inhibition” value was 0.888%. Still for that read-out and setting: next, `COCCNC(=O)COc1ccc(N(C)S(=O)(=O)c2ccc3ccccc3c2)cc1`: -15.1%. On to `CCN(c1ncnc2c1cnn2-c1ccc(C)cc1)C1CCCCC1`, for which the “activity change, negative = growth inhibition” value was -0.498%.

For the compound `CCOc1ccc(CNC(=O)c2ccc3nc(CC)c(CC)nc3c2)cc1OC`, the “activity change, negative = growth inhibition” value was -29.6%. With `O=[N+]([O-])/C=C/c1ccc2c(ccn2Cc2ccccc2)c1`, the Potency was 3.26 µM (active). With `Nc1nc(SCC(=O)NCCN2CCOCC2)nc2sc3c(c12)CCC3`, the “activity change, negative = growth inhibition” value was 1.37%. Still for that read-out and setting: next, `O=C(NC1CCCCC1)C1CCC(CNS(=O)(=O)c2ccccc2)CC1` (stereo unspecified): -11%; `CCOc1ccccc1/C=N/NC(=O)CNC(=O)COc1ccccc1`: 17.2%. Same read-out and setting: next, `O=C(CSCc1ccccc1)N1CCc2ccccc21`: -9.01%; `CC(=O)C1=C(C)NC(=O)NC1c1ccc2c(c1)OCO2` (stereo unspecified): 12.9%; `CCCCOC(=O)CSc1ncnc2sc3c(c12)CCC(C)C3` (stereo unspecified): -16.3%.

Regarding `Cc1nc(SCC(=O)Nc2cc(C)on2)c2c(C)c(C)sc2n1`, the “activity change, negative = growth inhibition” value was -1.85%. On to `COc1ccc(OC)c2[nH]c(=O)c(CCNC(=O)C(=O)c3c[nH]c4ccccc34)cc12`, for which the Potency was 10.3 µM (active). As to `Cc1cc(F)ccc1N1CCC(N2CCN(C)C(CCO)C2)CC1` (stereo unspecified), the “activity change, negative = growth inhibition” value is -17.2%.

Consider `COc1ccc(CCNC(=O)c2nnc(CS(=O)(=O)c3ccccc3)o2)cc1OC`, for which the “activity change, negative = growth inhibition” value was -33.7%.

Take `CC(=O)CC[C@@H](C)O[C@@H]1OC(C)[C@H](O)CC1O` (stereo partly specified): the “activity change, negative = growth inhibition” value was 9.15%.

On to `CCOC(=O)C1(CCOc2ccccc2)CCN(Cc2cc(OC)cc(OC)c2)CC1`, for which the Potency was 25.9 µM (active). Regarding `Cc1ccc2nc3n(c(=O)c2c1)CCC3`, the “activity change, negative = growth inhibition” value is -18.1%.

As to `CC[C@@H](C)[C@H](NC(=O)CCc1c(C)c2cc3c4c(oc3c(C)c2oc1=O)CCCC4)C(=O)O`, the “activity change, negative = growth inhibition” value was -12.7%. Take `CC1(C)CC(=O)C=C(c2ccc(Cl)c(C(F)(F)F)c2)C1`: the “activity change, negative = growth inhibition” value was -27.7%. As for `Cc1ccc(-c2csc(NC(=O)c3cnccn3)n2)cc1C`, the “activity change, negative = growth inhibition” value was -0.532%. Same read-out and setting: next, `Cc1cccc(C)c1NC(=O)CNC(=O)C1CCCC1`: -0.199%; `CC(Oc1ccccc1F)C(=O)NN` (stereo unspecified): -0.304%.

As for `O=C(CSc1nc(-c2cccc(F)c2)[nH]c1-c1ccccc1)Nc1ccc2c(c1)OCO2`, the Potency is 10.3 µM (active). Turning to `CCn1c2ccccc2c2nnc(N3CCN(c4cc(C)ccc4C)CC3)nc21`, the “activity change, negative = growth inhibition” value is -9.5%. Turning to `COc1ccc(C(=O)NC(=S)NNC(=O)CCc2ccccc2)cc1`, the Potency is 8.2 µM (active).

For the compound `COc1ccccc1C(=O)Nc1ccc(C)c(S(=O)(=O)N2CCCCC2)c1`, the Potency is 20.6 µM (active). Regarding `Cc1nc2ccccc2n1CC(=O)N/N=C/c1cccs1`, the “activity change, negative = growth inhibition” value was 5.92%. On to `Cc1cccc(NC(=O)CN2CCN(C(=O)C3CCN(C(=O)/C=C/c4ccccc4)CC3)CC2)c1C`, for which the Potency was 16.4 µM (active).

For the compound `Cc1noc(C)c1NC(=O)N(C)C[C@@H]1Oc2cc(Br)ccc2S(=O)(=O)N([C@@H](C)CO)C[C@H]1C`, the “activity change, negative = growth inhibition” value was -16.2%.

`COc1cc2nnn(-c3ccncc3)c2cc1OC`: the “activity change, negative = growth inhibition” value is 1.19%. For `N#C/C(=C(/O)COC(=O)COc1ccc(Cl)cc1)c1nc2ccccc2[nH]1`, the Potency was 4.11 µM (active). Regarding `CC1=C(C(=O)OCc2ccccc2)C(c2ccco2)n2ncnc2N1` (stereo unspecified), the Potency was 23.1 µM (active).

In the case of `C[C@H](NC(=O)C1CC(=O)N(c2ccc3c(c2)OCCO3)C1)C(=O)N1CCC(C(=O)O)CC1` (stereo partly specified), the “activity change, negative = growth inhibition” value is -0.349%. Turning to `COc1cccc(NC(=O)COC(=O)/C=C/c2ccco2)c1`, the “activity change, negative = growth inhibition” value was -23%. Still for that read-out and setting: next, `CSc1n[nH]c(=S)n1N`: -2.16%. In the case of `O=C(NCC(c1cccnc1)N1CCc2ccccc21)c1cccc(C(F)(F)F)c1` (stereo unspecified), the Potency was 16.4 µM (active).
